# High-throughput results as filed in PubChem BioAssay.
# Sampled rows, rich in hits. Any-hit rate of the full collection: about 21%.
# SARS PLP yeast – blocks SARS-CoV papain-like protease in a yeast assay | S. cerevisiae expressing SARS-CoV PLpro, growth rescue | Potency, µM (series often up to 32.9 µM), actives largely listed as activators | hit rate 0.19% among 330,000 | AID 485353; calls by dose curve; also: nearly all actives have a fitted effect of over 55% in size
# Pf growth 96h – P. falciparum growth inhibition at 96 hour, primary screen for plastid delayed-death inhibitors; AID 504834; P. falciparum luciferase reporter growth, 96 h; Potency, µM (highest dose often 28.7 µM), hits mostly inhibitors; hit rate 6.9% among 320,000
#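 Two-generation exposure (96 h) targets delayed-death phenotype. Reporter parasites carrying integrated firefly luciferase, in red cells at 2% hematocrit and 0.05% parasitemia final, kept at 37 C, 5% CO2; luminescence loss indicates inhibition.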
# Shiga inhibitor – blocks Shiga toxin action in Vero cells | Vero cells, Shiga toxin protein synthesis inhibition reporter | inhibition, % at 38.7 µM | hit rate 9.2% among 290,000 | AID 2315; in the data active = inhibition mostly above about 28%, no sharp cut-off; inactive = mostly below about 43%
# Cycloheximide cs – counter-screen for Shiga toxin inhibitors: cycloheximide protein synthesis inhibition | cell reporter, cycloheximide protein synthesis inhibition counterscreen | max response, % | hit rate 12% among 300,000 | AID 2314; in the data active = max response mostly above about 13%, no sharp cut-off; inactive = mostly below about 14%; also: read at 38.3 µM for the half of the compounds with a filed dose
# NS1 inh – inhibitors of influenza NS1 protein function. Potency, µM (doses to about 46.1 µM). hit rate 0.4% among 270,000; calls by dose curve; also: actives are rising curves; nearly all actives have a fitted effect of over 50% in size
#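 OD600 was taken as the measure of yeast growth restored by compound in an NS1-expressing S. cerevisiae strain. Cells had been washed out of glucose medium and diluted 1:100 into galactose -URA medium, pH 6.0.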
# Pf growth 48h – inhibits P. falciparum growth in the first generation, 48 h; P. falciparum luciferase growth in erythrocytes, 48 h; Potency, µM (series often up to 28.7 µM), most hits filed as inhibitors; hit rate 5.9% among 310,000
#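 In quantitative HTS format, infected erythrocytes bearing luciferase-reporter parasites were treated for a single generation at 37 C. Luminescence after adding detection reagent served as the growth measure.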
# A number is an active result; 0 = inactive; ? = inconclusive; - = no result given; + = active, no number; [ ] = remark or other dose. Unless noted, calls follow the shape of the dose curve; as a rule, active = well fitted inhibition curve with a large enough effect; inconclusive = small, poorly fitted or top-dose-only effect, or another doubt; inactive = no such curve, though single readings can be large or run the other way.
SMILES,SARS PLP yeast,Pf growth 96h,Shiga inhibitor,Cycloheximide cs,NS1 inh,Pf growth 48h
CCCNC(=S)Nc1ccc(Cl)cc1Cl,?,0,41,0,0,0
Cc1ccc(NC(=O)C2CC2C)cc1S(=O)(=O)N1CCOCC1 (stereo not drawn),0,?,-,-,-,?
Cc1ccc(N/C(CSC(N)=O)=N/S(=O)(=O)c2ccccc2)cc1,0,3.3µM,0,0,0,0
COc1cccc(C(c2ccccc2)N2C3CCC2CN(S(=O)(=O)c2ccc(F)cc2)CC3)c1 (stereo not drawn),0,0,-,-,-,2.1µM
Cc1ccn2c(C(=O)CSc3ccccc3Cl)c(C)nc2c1,0,?,0,0,0,3.7µM
COc1ccc(Cl)cc1NC(=O)CN(C)S(=O)(=O)c1cccs1,0,0,0,0,0,0
COc1ccc(/C=N/N2CCN(c3ccccc3OC)CC2)cc1OC,0,0,0,17,0,0
CCCNS(=O)(=O)c1cccc(C(=O)NC2CCCc3ccccc32)c1 (stereo not drawn),0,0,0,0,0,-
COc1ccccc1C(=O)Nc1cc(-c2ccc(C)cc2)no1,0,0,83,25,0,0[0.00184 µM]
Nc1c(C(=O)N/N=C/c2cccnc2)cnn1-c1ccccc1,0,0,51,47,0,0
O=C(Nc1cccnc1Cl)c1cc(-c2ccc(Br)cc2)on1,0,0,0,0,0,0
O=C(c1cc2ccccc2oc1=O)N(Cc1ccc2c(c1)OCO2)Cc1ccco1,0,0,110,0,0,0
O=C1NC(Cc2ccccc2)c2nc3cc(F)ccc3c(=O)n2-c2ccccc21 (stereo not drawn),0,-,-,-,-,-
Cc1noc(C)c1COc1ccc(C(=O)Nc2ccccc2)cc1,0,0,0,0,-,?
COc1ccc(OC)c(CN2CCC(CO)(CCOc3ccccc3)CC2)c1,0,0,0,0,0,13.1µM
NC(=S)N/N=C\c1c(OCc2ccccc2Cl)ccc2ccccc12,0,0,0,0,-,10.4µM
CC(C)C(CCNC1CCN(C)CC1)c1ccc(Cl)cc1 (stereo not drawn),0,?,0,0,0,0[0.00184 µM]
CCOC(=O)N1CCC(NC(=O)C2=CCN(S(=O)(=O)c3ccc(OC)cc3)CC2)CC1,0,?,0,0,0,?
CC(NC(=O)c1cc2ccccc2o1)c1cccs1 (stereo not drawn),0,8.3µM,0,0,0,-
O=C(Nc1ccc(C(=O)OC[C@@H]2CCCN3CCCC[C@H]23)cc1)c1cccc(Br)c1,0,2.6µM,0,0,0,1.9µM
COc1cc(C(=O)NCCCN2CCCC2=O)ccc1OCc1ccc(Cl)cc1Cl,0,?,-,-,-,10.4µM
CC1(C)CC(=O)c2cnc(NC(=O)CCc3ccccc3)nc2C1,0,-,0,0,0,0
COC(=O)/C=C1\NC(=O)C(C)S1 (stereo not drawn),0,0,0,0,0,0
O=C(OCc1cnc(Cl)s1)c1cccc(Cl)c1Cl,0,0,0,14,0,0
O=c1oc2c(CN3CCOCC3)c(O)ccc2c2c1CCC2,0,?,0,0,0,0
SMILES,SARS PLP yeast,Pf growth 96h,Shiga inhibitor,Cycloheximide cs,NS1 inh,Pf growth 48h
CCOC(=O)c1ccc(N/C=C2\CCCCC2=O)cc1,0,-,48.4,25.0,0,-
COc1ccc(C(=O)NC(=S)NNC(=O)c2ccncc2)cc1Br,0,?,-,-,-,13.1µM
S=C(NCc1ccncc1)Nc1ccc(Cl)c(Cl)c1,0,?,0,0,0,?
COc1ccc(-n2nc3c(c2NC(=O)c2cc4ccccc4o2)CS(=O)(=O)C3)cc1,0,0,0,0,0,0
CCN(C(=O)c1cc2c(=O)n3ccccc3nc2s1)C1CCCCC1,0,0,43.6,0,0,?
C=CC#CC[N+]1(CC#Cc2ccccc2)CCOCC1,0,4.15µM,0,0,0,5.86µM
CCOc1ccccc1NC(=O)c1nc(S(=O)(=O)Cc2cccc(C)c2)ncc1Cl,0,0,0,0,0,0
O=C(Nc1nnc(-c2ccc3c(c2)CCCC3)o1)c1ccccc1,0,?,+,20.2,0,?
COc1ccc(CN(Cc2cccnc2)C(=S)NCCc2ccccc2)cc1OC,0,15µM,0,0,?,?
CCOc1ccc(N(CC(=O)Nc2ccc(Br)cc2)S(C)(=O)=O)cc1,0,?,54.1,30.0,0,0
O=C(Nc1ccccc1N1CCN(C(=O)c2ccc(Cl)cc2)CC1)c1cc(Br)ccc1Cl,0,4.65µM,0,0,?,6.57µM
CCCn1c(N2CCN(CC(=O)c3c(C)n(C)c4ccc(OC)cc34)CC2)nc2c1c(=O)[nH]c(=O)n2C,0,2.1µM,0,0,0,?
COc1ccccc1N1CCN(CCC(=O)Nc2cccc(Cl)c2)CC1,0,?,0,0,0,-
COc1ccc(C2c3c(oc4ccccc4c3=O)C(=O)N2CCCN2CCOCC2)cc1 (stereo not drawn),-,-,-,-,0,-
N#C/C(=C(/O)CO/N=C/c1ccccc1Cl)c1nc2ccccc2[nH]1,0,0,0,0,0,0
O=C(OC(C(=O)NCc1ccc(F)cc1)c1ccccc1)c1ccco1 (stereo not drawn),0,0,0,0,0,0
CC(=O)Nc1ccc(S(=O)(=O)NCCc2cn3nc(C)c(C)nc3n2)cc1,?,0,0,0,0,0
CCc1cc2c(=O)c(-c3ccc4c(c3)OCCO4)coc2c(CN2CCCCC2C)c1O (stereo not drawn),0,0,0,0,0,2.08µM
Cc1ccc(/C=N/Nc2cc(C)nc(N3CCOCC3)n2)cc1,0,0,0,0,0,0
CC1CCCN(Cc2ccc(OCc3ccccc3)cc2)C1 (stereo not drawn),0,0,0,22,0,0
CN(C)S(=O)(=O)c1cc(NC(=O)CN2CCOCC2)ccc1Cl,0,?,0,0,-,?
Cc1cnc(=O)[nH]c1SCC(=O)c1ccc(F)cc1,0,0,0,0,0,0
CN1CCN(CC(=O)Nc2nc(-c3ccccc3)cs2)CC1,0,0,0,0,0,0
COc1ccc(CCN2C(=O)c3[nH]nc(-c4ccccc4O)c3C2c2cccc(O)c2)cc1OC (stereo not drawn),0,13µM,0,0,0,10µM
CC1=C(C(=O)OCC2CCCO2)C(c2ccc(F)cc2)NC(=O)N1 (stereo not drawn),?,0,0,0,0,0
SMILES,SARS PLP yeast,Pf growth 96h,Shiga inhibitor,Cycloheximide cs,NS1 inh,Pf growth 48h
Cc1cc(NC(=O)CSc2nnc(NCc3ccccc3)s2)no1,0,0,0,0,0,0
CCCC(=O)NC(Nc1ccccc1F)C(Cl)(Cl)Cl (stereo not drawn),0,?,0,0,0,?
O=C(CCN1CCCC1)c1cccs1,0,0,0,0,0,?
COc1ccc(CN(C)C(=O)Cc2ccc(OC)c(S(=O)(=O)N3CCOCC3)c2)cc1,0,?,-,-,-,?
Cc1ccc(C(=O)CN2C(=O)c3ccccc3S2(=O)=O)cc1,0,0,0,0,0,3.7µM
CC(C)(c1ccccc1)c1ccc(OCCn2cnc3ccccc3c2=O)cc1,0,0,0,0,0,-
O=C(Nc1cc(S(=O)(=O)N2CCOCC2)ccc1N1CCCC1)c1cc(F)c(F)cc1Cl,0,0,-,-,-,?
COc1ccc(OCC(=O)N2CCN(S(=O)(=O)c3ccc(Cl)cc3)CC2)cc1,0,-,0,0,0,0
Cc1c(CC(=O)NCCCC(=O)O)c(=O)oc2cc3c(cc12)CCC(C)(C)O3,0,?,0,0,0,2.6µM
CCc1noc(C)c1C(=O)N1CCCC(N2CCN(c3cccc(Cl)c3)CC2)C1 (stereo not drawn),0,?,0,0,0,?
CSc1ccc(/C=C/C(=O)c2ccc(O)cc2)cc1,0,?,91,44,0,0
O=C(OCCOc1cccc(Cl)c1)c1cc(S(=O)(=O)N2CCCCC2)ccc1N1CCOCC1,0,13.1µM,-,-,-,?
CCC(=O)NC1(C(F)(F)F)C(=O)Nc2c1c(=O)[nH]c(=O)n2CC(C)C (stereo not drawn),0,0,0,0,0,0
COc1cccc(Nc2nc3ccc(OC)cc3s2)c1,0,0,89,57,-,0
O=C1c2ccccc2C(Nc2ccc(F)cc2F)N1CCN1CCOCC1 (stereo not drawn),0,?,0,0,0,0
